The record followed here is paper PMC10812921, “Transcriptional Coactivator BOB1 (OBF1, OCA-B) Modulates the Specificity of DNA Recognition by the POU-Domain Factors OCT1 and OCT2 in a Monomeric Configuration”.

In one test the target is POU1 (OCT1 POU domain) (human, UniProt P14859 260-458). In words: EMSA-SELEX-seq; no BOB1; 20 mM Tris-HCl pH 7.6, 140 mM NaCl, 10% glycerol, 0.5 mM EDTA, 0.05% Triton X-100, 0.1 mg/mL BSA, 0.1 mg/mL poly(dI-dC), 5 mM DTT, room temperature, 20 min; high values mean tight binding. The note with it: protein: recombinant; dsDNA, one strand shown. In a few lines: (§1)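 With or without 28 ng coactivator protein, 30 ng of tagged POU-domain protein was combined with 300 ng of a PCR-amplified double-stranded random 35-nt library in 20 μL Tris–HCl pH 7.6 binding buffer for 20 min at RT. The protein came from E. coli BL21 and had been purified under denaturing conditions and renatured. Four rounds of cutting complex bands from native 6% PAGE, elution and PCR amplification preceded Illumina sequencing. The binding preference figure is the percentage of sequenced 8-mers matching a motif pattern.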
Sequence of POU1 (OCT1 POU domain) (P14859 260-458): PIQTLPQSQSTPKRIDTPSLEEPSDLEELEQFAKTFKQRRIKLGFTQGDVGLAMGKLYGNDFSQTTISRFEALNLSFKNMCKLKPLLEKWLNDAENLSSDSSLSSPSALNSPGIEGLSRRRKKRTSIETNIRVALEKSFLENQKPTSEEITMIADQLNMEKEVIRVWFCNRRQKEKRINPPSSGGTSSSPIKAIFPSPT
On the technique in general: In EMSA bound probe runs differently from free probe, usually more slowly.

A further test addresses T1, POU2 (OCT2 POU domain) (human, UniProt P09086 175-386).
T1 sequence: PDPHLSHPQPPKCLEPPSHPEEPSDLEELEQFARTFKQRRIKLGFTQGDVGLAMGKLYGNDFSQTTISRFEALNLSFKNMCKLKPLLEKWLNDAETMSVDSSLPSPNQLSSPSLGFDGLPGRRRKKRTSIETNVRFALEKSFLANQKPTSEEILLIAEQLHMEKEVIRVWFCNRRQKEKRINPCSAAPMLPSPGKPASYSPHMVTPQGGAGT
Described as above. Conditions: protein: recombinant; dsDNA, one strand shown. In a few lines:
as §1

Test [1] deals with POU1 (OCT1 POU domain);BOB1 (OBF1, OCA-B) (human;human, UniProt P14859;Q16633 260-458;1-256, |). In words: EMSA-SELEX-seq; with BOB1 (ternary complex band); 20 mM Tris-HCl pH 7.6, 140 mM NaCl, 10% glycerol, 0.5 mM EDTA, 0.05% Triton X-100, 0.1 mg/mL BSA, 0.1 mg/mL poly(dI-dC), 5 mM DTT, room temperature, 20 min; high values mean tight binding. The note with it: protein: recombinant;recombinant; copies: 1;1; dsDNA, one strand shown. A digest of the protocol:
as §1

For test [2], the target named is T2, POU2 (OCT2 POU domain);BOB1 (OBF1, OCA-B) (human;human, UniProt P09086;Q16633 175-386;1-256, |).
T2 sequence 1: T1 sequence
T2 sequence 2: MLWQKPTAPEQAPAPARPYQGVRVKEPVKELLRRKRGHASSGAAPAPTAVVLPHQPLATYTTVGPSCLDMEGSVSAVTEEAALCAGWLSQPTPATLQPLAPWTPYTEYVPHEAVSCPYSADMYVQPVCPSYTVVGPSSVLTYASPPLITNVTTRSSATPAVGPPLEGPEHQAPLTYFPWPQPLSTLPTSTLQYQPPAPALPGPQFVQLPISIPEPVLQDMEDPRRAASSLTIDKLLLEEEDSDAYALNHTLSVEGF
The test is described as above. Conditions: protein: recombinant;recombinant; copies: 1;1; dsDNA, one strand shown. A digest of the protocol:
as §1

As for AGACTAAG, the binding signal is 0.0278 % of ANNNNAAN 8-mers with POU1 (OCT1 POU domain), 0.0328 % of ANNNNAAN 8-mers with POU2 (OCT2 POU domain), 0.03 % of ANNNNAAN 8-mers in test [1] and 0.0314 % of ANNNNAAN 8-mers in test [2].

Turning to ACTGCAAT, the binding signal in the test with POU1 (OCT1 POU domain) is 0.0301 % of ANNNNAAN 8-mers; in the test with POU2 (OCT2 POU domain), 0.0213 % of ANNNNAAN 8-mers; in test [1], 0.0367 % of ANNNNAAN 8-mers; in test [2], 0.0248 % of ANNNNAAN 8-mers.

With AGGTAAAG, the binding signal was 0.0801 % of ANNNNAAN 8-mers in the test with POU1 (OCT1 POU domain), 0.0708 % of ANNNNAAN 8-mers with POU2 (OCT2 POU domain), 0.116 % of ANNNNAAN 8-mers in test [1] and 0.071 % of ANNNNAAN 8-mers in test [2].

With ATCGCAAC, the binding signal was 0.0126 % of ANNNNAAN 8-mers with POU1 (OCT1 POU domain), 0.0173 % of ANNNNAAN 8-mers in the test with POU2 (OCT2 POU domain), 0.014 % of ANNNNAAN 8-mers in test [1] and 0.0239 % of ANNNNAAN 8-mers in test [2].

Consider ATAGGAAT, for which the binding signal with POU1 (OCT1 POU domain) was 0.098 % of ANNNNAAN 8-mers; with POU2 (OCT2 POU domain) it was 0.132 % of ANNNNAAN 8-mers; in test [1], 0.0898 % of ANNNNAAN 8-mers; in test [2] it was 0.106 % of ANNNNAAN 8-mers.

Take AATTCAAG: the binding signal in the test with POU1 (OCT1 POU domain) is 0.101 % of ANNNNAAN 8-mers; in the test with POU2 (OCT2 POU domain), 0.0886 % of ANNNNAAN 8-mers; in test [1], 0.0714 % of ANNNNAAN 8-mers; in test [2], 0.0817 % of ANNNNAAN 8-mers.

AACCAAAC: the binding signal in the test with POU1 (OCT1 POU domain) was 0.0248 % of ANNNNAAN 8-mers; in the test with POU2 (OCT2 POU domain), 0.0236 % of ANNNNAAN 8-mers; in test [1], 0.0437 % of ANNNNAAN 8-mers; in test [2], 0.0239 % of ANNNNAAN 8-mers.

On to ACATCAAC, for which the binding signal was 0.0172 % of ANNNNAAN 8-mers with POU1 (OCT1 POU domain), 0.0253 % of ANNNNAAN 8-mers with POU2 (OCT2 POU domain), 0.0211 % of ANNNNAAN 8-mers in test [1] and 0.0281 % of ANNNNAAN 8-mers in test [2].

Turning to ACCTAAAA, the binding signal was 0.021 % of ANNNNAAN 8-mers with POU1 (OCT1 POU domain), 0.0311 % of ANNNNAAN 8-mers in the test with POU2 (OCT2 POU domain), 0.0254 % of ANNNNAAN 8-mers in test [1] and 0.0157 % of ANNNNAAN 8-mers in test [2].

For AGAATAAC, the binding signal in the test with POU1 (OCT1 POU domain) was 0.0534 % of ANNNNAAN 8-mers; with POU2 (OCT2 POU domain), 0.0673 % of ANNNNAAN 8-mers; in test [1], 0.0312 % of ANNNNAAN 8-mers; in test [2], 0.0487 % of ANNNNAAN 8-mers.

Turning to ACAACAAA, the binding signal in the test with POU1 (OCT1 POU domain) was 0.0301 % of ANNNNAAN 8-mers; with POU2 (OCT2 POU domain), 0.0265 % of ANNNNAAN 8-mers; in test [1], 0.0371 % of ANNNNAAN 8-mers; in test [2], 0.0248 % of ANNNNAAN 8-mers.

Take ACCGAAAA: the binding signal with POU1 (OCT1 POU domain) was 0.0248 % of ANNNNAAN 8-mers; with POU2 (OCT2 POU domain), 0.0322 % of ANNNNAAN 8-mers; in test [1], 0.0226 % of ANNNNAAN 8-mers; in test [2], 0.0165 % of ANNNNAAN 8-mers.

For AACGTAAA, the binding signal in the test with POU1 (OCT1 POU domain) is 0.0816 % of ANNNNAAN 8-mers; with POU2 (OCT2 POU domain) it was 0.0639 % of ANNNNAAN 8-mers; in test [1] it was 0.0843 % of ANNNNAAN 8-mers; in test [2], 0.0578 % of ANNNNAAN 8-mers.

Take ACTTAAAT: the binding signal with POU1 (OCT1 POU domain) is 0.0767 % of ANNNNAAN 8-mers; with POU2 (OCT2 POU domain) it was 0.11 % of ANNNNAAN 8-mers; in test [1], 0.0714 % of ANNNNAAN 8-mers; in test [2], 0.057 % of ANNNNAAN 8-mers.

With ACGGGAAG, the binding signal in the test with POU1 (OCT1 POU domain) was 0.0332 % of ANNNNAAN 8-mers; in the test with POU2 (OCT2 POU domain), 0.0339 % of ANNNNAAN 8-mers; in test [1], 0.0254 % of ANNNNAAN 8-mers; in test [2], 0.0347 % of ANNNNAAN 8-mers.

AGCATAAA: the binding signal with POU1 (OCT1 POU domain) is 0.204 % of ANNNNAAN 8-mers; with POU2 (OCT2 POU domain), 0.213 % of ANNNNAAN 8-mers; in test [1] it was 0.0566 % of ANNNNAAN 8-mers; in test [2], 0.0867 % of ANNNNAAN 8-mers.

As for AATCAAAG, the binding signal was 0.0854 % of ANNNNAAN 8-mers with POU1 (OCT1 POU domain), 0.0857 % of ANNNNAAN 8-mers with POU2 (OCT2 POU domain), 0.122 % of ANNNNAAN 8-mers in test [1] and 0.0916 % of ANNNNAAN 8-mers in test [2].

For ATAATAAT, the binding signal is 0.273 % of ANNNNAAN 8-mers with POU1 (OCT1 POU domain), 0.353 % of ANNNNAAN 8-mers in the test with POU2 (OCT2 POU domain), 0.11 % of ANNNNAAN 8-mers in test [1] and 0.143 % of ANNNNAAN 8-mers in test [2].

For ATAAAAAG, the binding signal with POU1 (OCT1 POU domain) is 0.0915 % of ANNNNAAN 8-mers; with POU2 (OCT2 POU domain), 0.114 % of ANNNNAAN 8-mers; in test [1] it was 0.0925 % of ANNNNAAN 8-mers; in test [2], 0.0735 % of ANNNNAAN 8-mers.

As for AGTTGAAT, the binding signal with POU1 (OCT1 POU domain) is 0.0927 % of ANNNNAAN 8-mers; with POU2 (OCT2 POU domain), 0.119 % of ANNNNAAN 8-mers; in test [1] it was 0.0667 % of ANNNNAAN 8-mers; in test [2], 0.0834 % of ANNNNAAN 8-mers.

As to ACGCTAAA, the binding signal with POU1 (OCT1 POU domain) is 0.0305 % of ANNNNAAN 8-mers; in the test with POU2 (OCT2 POU domain), 0.0391 % of ANNNNAAN 8-mers; in test [1], 0.0281 % of ANNNNAAN 8-mers; in test [2], 0.0322 % of ANNNNAAN 8-mers.

ACTAGAAA: the binding signal is 0.032 % of ANNNNAAN 8-mers with POU1 (OCT1 POU domain), 0.0322 % of ANNNNAAN 8-mers with POU2 (OCT2 POU domain), 0.0261 % of ANNNNAAN 8-mers in test [1] and 0.0305 % of ANNNNAAN 8-mers in test [2].

ACACTAAA: the binding signal with POU1 (OCT1 POU domain) was 0.0256 % of ANNNNAAN 8-mers; in the test with POU2 (OCT2 POU domain) it was 0.0293 % of ANNNNAAN 8-mers; in test [1], 0.0273 % of ANNNNAAN 8-mers; in test [2] it was 0.0173 % of ANNNNAAN 8-mers.

With ATATCAAA, the binding signal is 0.0877 % of ANNNNAAN 8-mers with POU1 (OCT1 POU domain), 0.0806 % of ANNNNAAN 8-mers with POU2 (OCT2 POU domain), 0.0823 % of ANNNNAAN 8-mers in test [1] and 0.0726 % of ANNNNAAN 8-mers in test [2].

With AACTAAAA, the binding signal was 0.0431 % of ANNNNAAN 8-mers in the test with POU1 (OCT1 POU domain), 0.0478 % of ANNNNAAN 8-mers with POU2 (OCT2 POU domain), 0.0386 % of ANNNNAAN 8-mers in test [1] and 0.0305 % of ANNNNAAN 8-mers in test [2].
